AmpC detergent: blocks E. coli AmpC beta-lactamase in detergent assay; 0.041% of 370,000 active; Potency, µM (doses to about 114 µM), for inactives: at the highest dose activity change, negative = inhibition, most hits filed as inhibitors; AmpC hydrolysis of nitrocefin, absorbance 480 nm, 0.01% Triton; P00811;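 further: 0% = no-compound wells and -100% = no-enzyme wells; nearly all actives have a fitted effect of over 25% in size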
Target sequence (P00811 whole entry, looked up): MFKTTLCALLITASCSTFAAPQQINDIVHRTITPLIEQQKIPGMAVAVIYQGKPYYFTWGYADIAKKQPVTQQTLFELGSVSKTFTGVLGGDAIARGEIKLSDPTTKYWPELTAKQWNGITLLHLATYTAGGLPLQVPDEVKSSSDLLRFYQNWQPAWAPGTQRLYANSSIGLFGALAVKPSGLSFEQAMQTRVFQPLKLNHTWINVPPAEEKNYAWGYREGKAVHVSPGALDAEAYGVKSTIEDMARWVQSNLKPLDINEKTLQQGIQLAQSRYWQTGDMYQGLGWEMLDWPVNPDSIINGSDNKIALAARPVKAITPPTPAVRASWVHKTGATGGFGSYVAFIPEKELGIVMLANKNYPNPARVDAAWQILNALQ
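20 mM phosphate pH 7.0 + 0.01% (detergent screen) or 0.0001% Triton X-100; 5.3 nM AmpC reagent; cpd preinc 15 min RT; nitrocefin (800 uM stock) to start; A480 q20 s × 4 min; Activity was normalised to no-enzyme and no-compound control wells.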
Pf growth 96h: P. falciparum growth inhibition at 96 hours; P. falciparum luciferase reporter growth, 96 h; Potency, µM (top dose mostly 28.7 µM), for the others: top-dose activity change, negative = inhibition, hits mostly inhibitors; 6.9% of 320,000 active; further: on the % scale 0 is the no-effect control and ±100 the full control effect
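Cell-based qHTS: luciferase-tagged P. falciparum in erythrocytes (2% hematocrit, 0.05% parasitemia final) incubated with compounds for 96 hours, 37 C, 5% CO2; luciferase detection reagent then added and luminescence measured.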
Pf growth 48h: inhibits P. falciparum growth in the first generation, 48 h | Potency, µM (series often up to 28.7 µM), for the others: at the highest dose activity change, negative = inhibition, actives largely listed as inhibitors | 5.9% of 310,000 active | AID 504832 | P. falciparum luciferase growth in erythrocytes, 48 h; further: on the % scale 0 is the no-effect control and ±100 the full control effect
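In quantitative HTS format, infected erythrocytes bearing luciferase-reporter parasites were treated for a single generation at 37 C. Luminescence after adding detection reagent served as the growth measure.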
SARS PLP yeast: inhibitors of SARS-CoV papain-like protease in yeast. S. cerevisiae expressing SARS-CoV PLpro, growth rescue. Potency, µM (highest dose often 32.9 µM), for inactives: at the top dose activity, positive = growth rescue, usual class: activators. 0.19% of 330,000 active. AID 485353; calls by dose curve; further: 0% is about no effect; nearly all actives have a fitted effect of over 55% in size
Sm TGR inh: inhibitors of Schistosoma mansoni thioredoxin glutathione reductase | Q962Y6 | purified TGR, DTNB reduction, TNB absorbance 405 nm | Potency, µM (top dose mostly 114 µM), for inactives: at the top dose activity change, negative = inhibition, hits mostly inhibitors | 3% of 360,000 active | AID 485364; further: on the % scale 0 is the no-effect control and ±100 the full control effect; nearly all actives have a fitted effect of over 60% in size
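Kinetic colorimetric format: TGR-catalysed, NADPH-driven DTNB reduction monitored via TNB absorbance. Enzyme dispensed at 20 nM; compound exposure 15 min at room temperature before reaction start.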
AmpC no deterg: AmpC beta-lactamase inhibition without detergent; AmpC nitrocefin hydrolysis, absorbance 480 nm, 0.0001% Triton; 0.52% of 330,000 active; P00811; Potency, µM (doses to about 57.1 µM), for inactives: at the top dose activity change, negative = inhibition, usual class: inhibitors;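 further: plate controls were no compound for no effect and no enzyme for full effect; nearly all actives have a fitted effect of over 20% in size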
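AmpC (5.3 nM in the dispensed reagent) in 20 mM phosphate pH 7.0 with 0.01% (detergent screen) or 0.0001% Triton X-100 was preincubated with compounds for 15 min at room temperature. Nitrocefin was then added from an 800 uM solution, and hydrolysis was followed at 480 nm.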
* hit, by the source's call; u = inconclusive; x = no result given. Only some compounds are listed: those with a hit (about 12% of all), similar ones and a draw of the others. Unless noted, the call rests on the fitted dose curve; in most records, active means well fitted curve in the direction sought with a large enough effect; inconclusive means small, poorly fitted or top-dose-only effect, or another doubt; inactive means no such curve, though single readings can be large; an effect the other way counts as inactive or inconclusive. Potency means the concentration at half of the fitted maximal effect.

SMILES | AmpC detergent | Pf growth 96h | Pf growth 48h | SARS PLP yeast | Sm TGR inh | AmpC no deterg
CCN(CC)S(=O)(=O)c1ccc2oc(SCC(=O)Nc3cc(C)on3)nc2c1 | -5% | 2.1µM* | u | 11% | 5% | -11%
Cc1ccc(/C=N/NC(=O)Cc2c(F)cccc2Cl)s1 | -4% | 294% | -15% | -1% | -2% | -33%
COc1ccc2c(c1)CCN1C2CCN2C(=O)CCC21 (stereo not drawn) | -7% | -7% | 43% | 2% | 9% | 0%
CC(CCc1ccc(O)cc1)NC(c1ccccc1)c1ccc(Cl)cc1 (stereo not drawn) | -7% | u | 9.3µM* | 4% | 8% | -31%
Cc1ccc(/C=C2/C(=O)NC(=O)N(CCc3ccc(F)cc3)C2=O)o1 | -2% | -6% | 1% | u | u | -36%
CCCc1cc(-c2[nH]ncc2-c2ccc3c(c2)OCCCO3)c(O)cc1OC | -5% | x | 3.7µM* | -47% | 32% | -9%
O=C1CSC(=S)N1 | u | 87% | u | -1% | -11% | -7%
CCOC(=O)CC(NC(=O)CCc1c(C)nc2c(c(C)nn2-c2ccc(C)c(C)c2)c1C)c1ccc(C)cc1 (stereo not drawn) | -12% | x | x | x | -14% | x
Cc1oc(=O)c(NC(=O)c2ccc(Cl)cc2)cc1C(=O)c1ccccc1 | -14% | -2% | u | -29% | 4µM* | -58%
COc1ccccc1NC(=O)Nc1nc(CC(=O)Nc2ccc(OC)c(OC)c2)cs1 | u | 5.2µM* | u | 2% | 1% | -21%
O=C1C=C(c2cccc(Cl)c2O)C[C@@H](c2ccc(Cl)cc2)C1 | 8% | 1.5µM* | 2.9µM* | 2% | -21% | -22%
COc1ccc(Br)cc1S(=O)(=O)NCCCN1CCOCC1 | 0% | -5% | -10% | 1% | 4% | 37%
Cc1ccc(C)c(NC(=O)Nc2nnc(N(CC(C)C)CC(C)C)s2)c1 | 21% | x | x | x | -3% | x
O=C(CCS(=O)(=O)c1ccc2c(c1)NC(=O)CO2)NCc1ccccc1 | -1% | 13µM* | 5% | 10% | -2% | -17%
O=C(c1ccco1)N1CCCC(N2CCN(c3cccc(C(F)(F)F)c3)CC2)C1 (stereo not drawn) | 5% | 15% | 10µM* | -1% | -19% | 167%
Cc1ccn2c(=O)cc(CSc3nnc(NC(=O)c4ccccc4Cl)s3)nc2c1 | 0% | x | x | x | -2% | x
O=C(O)c1ccc2nc(-c3ccco3)c(-c3ccco3)nc2c1 | 2% | 1% | 20% | 0% | 0.5µM* | -21%
CCC1=NN2C(=N)/C(=C\c3ccc(OCCOc4ccc(NC(C)=O)cc4)cc3)C(=O)N=C2S1 | 2% | -29% | -24% | 2% | 7% | 0%
CCOc1ccc(C2CC(c3ccc(F)cc3)Nc3nc(N)nn32)cc1 (stereo not drawn) | -12% | 39% | 11% | -11% | -9% | 2%
C#CCNC(=O)C1=C[C@H](C(C)(C)C)C[C@H](OCc2ccc(CO)cc2)O1 | -7% | u | u | -2% | u | 113%
Cc1ccc(NC(=O)Cn2cccc2)cc1Cl | -7% | u | 24% | 22% | 32µM* | -24%
O=C(NNC(=O)C12CC3CC(CC(C3)C1)C2)c1ccccc1O | 7% | u | u | u | 0% | -3%
CC(C)Sc1cc(N2CCCC2)nc(-c2ccc(F)cc2)n1 | -1% | u | 13µM* | 3% | 5% | -20%
O=C(NCCc1ccccc1)/C(=C/c1ccco1)c1ccccc1 | -16% | 42% | 7% | -4% | 13µM* | -26%
COc1ccc(C(=O)Nc2cccc(C(=O)N3CCN(C)CC3)c2)cc1 | -10% | 0.13µM* | 136% | -1% | -2% | -6%

Screens as filed in PubChem.
